About 83,000 compounds went through this panel and 20% of them were active in at least one assay; those are over-represented in the sample as a whole.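 Testing used 96-well plates and a 48-hour single-concentration exposure. Example: -40 means 40% of the starting cells died.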 Active and inactive are the calls of the source. Rule for the calls: active = growth percent below 10; inactive = the rest.
Legend:
Test in all cases: NCI-60 one-dose screen, 48 h (100 = growth as untreated, 0 = no growth, -100 = all killed)
Conditions in all cases: 10 µM
SR leukemia = system: SR leukemia
RPMI-8226 leukemia = system: RPMI-8226 leukemia
OVCAR-8 ovarian = system: OVCAR-8 ovarian
OVCAR-5 ovarian = system: OVCAR-5 ovarian
OVCAR-4 ovarian = system: OVCAR-4 ovarian
SK-OV-3 ovarian = system: SK-OV-3 ovarian
IGROV1 ovarian = system: IGROV1 ovarian
OVCAR-3 ovarian = system: OVCAR-3 ovarian
HS 578T breast = system: HS 578T breast
NCI/ADR-RES ovarian = system: NCI/ADR-RES ovarian

Measured: growth

COc1cc(C2CC(c3ccccc3)=Nc3c(N)nc(N)nc3N2)ccc1Oc1nc(Nc2ccc(F)cc2)nc(N(C)C)n1 (stereo not given)
active: SR leukemia 2.83%
inactive: RPMI-8226 leukemia 13.5% | OVCAR-8 ovarian 40.4% | OVCAR-5 ovarian 85.8% | OVCAR-4 ovarian 35.5% | SK-OV-3 ovarian 87.2% | IGROV1 ovarian 50.8% | OVCAR-3 ovarian 36.4% | HS 578T breast 48.1% | NCI/ADR-RES ovarian 36.8%

O=C(CNc1nc(-c2ccccc2)cs1)Nc1ccc([N+](=O)[O-])cc1Cl
active: NCI/ADR-RES ovarian -7%
inactive: SR leukemia 16.7% | RPMI-8226 leukemia 15.5% | OVCAR-8 ovarian 30.4% | OVCAR-5 ovarian 36.4% | OVCAR-4 ovarian 45.4% | SK-OV-3 ovarian 35.8% | IGROV1 ovarian 33.9% | OVCAR-3 ovarian 23.4% | HS 578T breast 17.6%

N#Cc1ccc(-c2nn(-c3ccc(C(=O)O)cc3)cc2CNc2cc(Cl)cc(C(F)(F)F)c2)cc1
active: SR leukemia 1.72% | RPMI-8226 leukemia 1.01% | HS 578T breast -0.292% | NCI/ADR-RES ovarian 1.78%
inactive: OVCAR-8 ovarian 20.1% | OVCAR-5 ovarian 59.8% | OVCAR-4 ovarian 27.8% | SK-OV-3 ovarian 55.2% | IGROV1 ovarian 34.7% | OVCAR-3 ovarian 22%

C=C1CCC2C3(C)COC(c4ccccc4F)OC3CCC2(C)C1C/C=C1/C(=O)OCC1O (stereo not given)
inactive: SR leukemia 11.6% | RPMI-8226 leukemia 13.4% | OVCAR-4 ovarian 22.2% | SK-OV-3 ovarian 26.3%
active: OVCAR-8 ovarian -54.3% | OVCAR-5 ovarian -42.8% | IGROV1 ovarian -45.8% | OVCAR-3 ovarian -79.1% | HS 578T breast -0.635% | NCI/ADR-RES ovarian -23%

COc1cc2c3c(n(CCCNCCO)c(=O)c2cc1OC)-c1nc2c(cc1C3=O)OCO2
active: SR leukemia 1.88% | RPMI-8226 leukemia 3.98% | OVCAR-8 ovarian -69.3% | OVCAR-5 ovarian -3.64% | SK-OV-3 ovarian -14.2% | OVCAR-3 ovarian -68.5%
inactive: OVCAR-4 ovarian 26.1% | IGROV1 ovarian 12.4% | HS 578T breast 65.6% | NCI/ADR-RES ovarian 84.1%

COc1cccc2nc(Nc3cccc(NC(=O)c4ccc(CN5CCCN(C)CC5)c(C(F)(F)F)c4)c3)ccc12
active: SR leukemia -27.1% | RPMI-8226 leukemia -39.4% | OVCAR-8 ovarian -69.3% | OVCAR-5 ovarian -100% | OVCAR-4 ovarian -84.4% | SK-OV-3 ovarian -72.8% | IGROV1 ovarian -85.2% | OVCAR-3 ovarian -58.6% | HS 578T breast -61.7% | NCI/ADR-RES ovarian -77.9%

O=C(Nc1ccc(Cl)c([N+](=O)[O-])c1)Nc1ccc(Cl)c([N+](=O)[O-])c1
active: RPMI-8226 leukemia -20.5% | OVCAR-3 ovarian 9.61% | NCI/ADR-RES ovarian 6.5%
inactive: SR leukemia 12.4% | OVCAR-8 ovarian 20.7% | OVCAR-5 ovarian 49.8% | OVCAR-4 ovarian 23.2% | SK-OV-3 ovarian 79.4% | IGROV1 ovarian 15.3% | HS 578T breast 45.1%

CCOc1ccc(Nc2nc3ccccc3nc2Nc2ccc(OCC)cc2)cc1
inactive: SR leukemia 42.2% | RPMI-8226 leukemia 18.5% | OVCAR-8 ovarian 58.3% | OVCAR-5 ovarian 107% | OVCAR-4 ovarian 52.7% | SK-OV-3 ovarian 108% | IGROV1 ovarian 55% | OVCAR-3 ovarian 22.5% | HS 578T breast 107% | NCI/ADR-RES ovarian 65%

CN1CCN(Cc2ccc(NC(=O)c3cncc(C#Cc4cnc5ccc(N[C@H]6CCOC6)nn45)c3)cc2C(F)(F)F)CC1
active: SR leukemia -21.7% | RPMI-8226 leukemia -35.1% | OVCAR-8 ovarian -94.4% | OVCAR-5 ovarian -72% | OVCAR-4 ovarian -65.3% | SK-OV-3 ovarian -63.8% | IGROV1 ovarian -74.6% | OVCAR-3 ovarian -93.7% | HS 578T breast -42.7%
inactive: NCI/ADR-RES ovarian 13.7%

O/N=C(\CSc1nnc(-c2c[nH]c3ccccc23)n1-c1ccccc1)c1ccc(Cl)cc1
active: RPMI-8226 leukemia -13.4% | OVCAR-8 ovarian 6.37% | OVCAR-5 ovarian -43.4% | OVCAR-4 ovarian -81.3% | SK-OV-3 ovarian -1.58% | IGROV1 ovarian -34.1% | HS 578T breast -31.7% | NCI/ADR-RES ovarian -70.2%
inactive: SR leukemia 12.8% | OVCAR-3 ovarian 34.2%

CCNCCCn1c2c(c3cc(OC)c(OC)cc3c1=O)C(=O)c1cc3c(nc1-2)OCO3
active: SR leukemia -7.45% | RPMI-8226 leukemia -34.7% | OVCAR-8 ovarian -64.5% | OVCAR-5 ovarian -88.7% | OVCAR-3 ovarian -90.1% | NCI/ADR-RES ovarian -30.8%
inactive: OVCAR-4 ovarian 57.9% | SK-OV-3 ovarian 35.4% | IGROV1 ovarian 18.4% | HS 578T breast 97.4%

COc1cnc2c(c1)C(=O)c1c-2n(CCCNCCO)c(=O)c2cc(OC)c(OC)cc12
active: SR leukemia 5.85% | RPMI-8226 leukemia 4.21% | SK-OV-3 ovarian 7.28% | OVCAR-3 ovarian 3.13%
inactive: OVCAR-8 ovarian 30.4% | OVCAR-5 ovarian 24% | OVCAR-4 ovarian 47.8% | IGROV1 ovarian 27.2% | HS 578T breast 105% | NCI/ADR-RES ovarian 88%

N#Cc1ccc(NC(=O)CSc2ccc(-c3ccc(Br)cc3)nn2)cc1
inactive: SR leukemia 46.6% | RPMI-8226 leukemia 57.6% | OVCAR-8 ovarian 76.3% | OVCAR-5 ovarian 88.2% | OVCAR-4 ovarian 59% | SK-OV-3 ovarian 86.1% | IGROV1 ovarian 74.6% | OVCAR-3 ovarian 76.6% | HS 578T breast 72.9% | NCI/ADR-RES ovarian 35.7%

CCOC(=O)CNC(=O)CN(Cc1ccccc1)C(=O)[C@@]1(C)CCC[C@]2(C)[C@H]3C[C@H]4C(C(C)C)=C[C@]3(CC[C@H]21)[C@@H]1C(=O)OC(=O)[C@@H]14
inactive: RPMI-8226 leukemia 15.2% | OVCAR-8 ovarian 55.9% | OVCAR-5 ovarian 105% | OVCAR-4 ovarian 62.2% | SK-OV-3 ovarian 89.4% | IGROV1 ovarian 41.8% | OVCAR-3 ovarian 44.1% | HS 578T breast 60.3% | NCI/ADR-RES ovarian 45.3%
active: SR leukemia 4.44%

COc1ccc2[nH]cc(/C=N/Nc3ccc(Br)cn3)c2c1
active: SR leukemia 3.07% | RPMI-8226 leukemia -11.4% | NCI/ADR-RES ovarian 7.9%
inactive: OVCAR-8 ovarian 34% | OVCAR-5 ovarian 55.3% | OVCAR-4 ovarian 53.2% | SK-OV-3 ovarian 65.7% | IGROV1 ovarian 10.3% | OVCAR-3 ovarian 31.1% | HS 578T breast 25.8%

Reference: PubChem BioAssay (NCI)
